Compound activity as filed in PubChem BioAssay.
Sampled rows, rich in hits. Any-hit rate of the full collection: about 3.8%.
TGFb SMAD3 inh: blocks TGF-b signaling | HepG2 CAGA-GFP TGF-b/SMAD3 reporter, GFP fluorescence, 18 h; TGF-beta stimulated, 500 pg/mL final | hit rate 1.2% among 410,000 | Potency, µM (series often up to 46.1 µM), without a hit: top-dose activity, negative = inhibition, actives largely listed as inhibitors; further: on the % scale 0 is the no-effect control and ±100 the full control effect; nearly all actives have a fitted effect of over 65% in size
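Smad-responsive CAGA-GFP expression was quantified in HEPG2 cells exposed to compounds and 500 pg/mL final TGF-beta for 18 h at 37 degrees C; unstimulated wells defined full inhibition.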
HT1080-NT tox: kills 2HG-producing HT-1080-NT fibrosarcoma cells; HT-1080-NT fibrosarcoma viability, CellTiter-Glo ATP luminescence, 48 h; Potency, µM (doses to about 46.1 µM), without a hit: top-dose activity, negative = less viability, actives largely listed as cytotoxic; hit rate 1.6% among 360,000; AID 686970;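 further: NT is the 2HG producing partner of a matched IDH1 knockdown line; 0% = DMSO-treated cells and -100% = media-only wells without cells; nearly all actives have a fitted effect of over 55% in size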
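Luminescent CellTiter-Glo readout after 48 hours of compound exposure at 37 degrees C defined viability of HT-1080-NT cells. Activity was normalized to DMSO wells and cell-free media wells; concentration-response curves were fitted and assigned curve classes.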
HT1080 IDH1KD tx: kills HT-1080 cells with IDH1 knockdown; HT-1080 IDH1 knockdown viability, ATP luminescence, 48 h; Potency, µM (doses to about 46.1 µM), for the others: at the top dose activity, negative = toxicity, hits mostly cytotoxic; hit rate 2% among 360,000; AID 686971;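 further: 0% = DMSO wells and -100% = cell-free medium wells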
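Assay cells: HT-1080 with IDH1 knockdown, 750 per well, RPMI/5% FBS. Exposure: 48 h at 37 °C following 2 h pre-incubation. Read: CellTiter-Glo luminescence; fitted concentration-response, curve class assigned.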
HepG2 tox: kills HepG2 cells in TGF-b inhibitor counter-screen; Potency, µM (highest dose often 46.1 µM), for the others: at the highest dose activity change, negative = cytotoxicity, actives largely listed as cytotoxic; HepG2 CAGA-GFP viability, ATP luminescence, 18 h; hit rate 0.76% among 410,000
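CellTiter-Glo luminescence gave cytotoxicity after 18 hours at 37 degrees C. The cells were HepG2 CAGA-GFP in 1% FBS DMEM, stimulated with 500 pg/mL TGF-beta after compound addition. %Activity was normalised to no-cell wells (complete cell-killing) and DMSO (no toxicity), and curves were fitted and classified.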
ATXN2 expr inh: inhibitors of ATXN2 expression; HEK-293 ATXN2-luciferase reporter, luminescence, 24 h; Potency, µM (doses to about 57 µM), inactives show at the highest dose activity change, negative = inhibition, most hits filed as inhibitors; hit rate 0.72% among 360,000; AID 1745845; further: on the % scale 0 is the no-effect control and ±100 the full control effect; nearly all actives have a fitted effect of over 55% in size
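qHTS (up to 57 uM final) was run with 24 h compound exposure of reporter cells at 37 °C. Each well was multiplexed: SteadyGlo luminescence measured ATXN2-luciferase expression after a fluorogenic Gly-Phe-AFC viability readout (25 uM final).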
S2 tox: cell viability loss in ATXN counter-screen | S2 cells (HEK-293 line with an ATXN2-luciferase reporter) viability, CellTiter-Fluor protease fluorescence, 24 h | Potency, µM (top dose mostly 56.7 µM), actives largely listed as cytotoxic | hit rate 0.49% among 400,000 | AID 651635; further: nearly all actives have a fitted effect of over 40% in size
Active calls of the source: *; i = inactive; ? = inconclusive; / = no result given; [ ] = another dose, or the depositor's remark. The call rests on the fitted dose curve; in most records, active means well fitted curve in the direction sought with a large enough effect; inconclusive means small, poorly fitted or top-dose-only effect, or another doubt; inactive means no such curve, though single readings can be large; an effect the other way counts as inactive or inconclusive. Potency means the concentration at half of the fitted maximal effect.

SMILES	TGFb SMAD3 inh	HT1080-NT tox	HT1080 IDH1KD tx	HepG2 tox	ATXN2 expr inh	S2 tox
Nc1nc2c(nnn2C2CC(O)C(CO)O2)c(=O)[nH]1 (stereo not drawn)	?	?	5.2µM*	-25%	-10%	i
Cc1cc(C)c(S(=O)(=O)/N=C2/C=C(Sc3ncn[nH]3)C(=O)c3ccccc32)cc1C	0.89µM*	2.9µM*	4.6µM*	1.8µM*	14µM*	22µM*
CS(=O)(=O)N1CCN(/[N+]([O-])=N/Oc2ccc([N+](=O)[O-])cc2[N+](=O)[O-])CC1 (tested in a mixture with another compound)	-2%	/	/	-9%	/	/
COc1ccc(C(=O)/C=C/c2cn(CC(O)CN3CCN(C)CC3)c3ccccc23)cc1OC (stereo not drawn)	?	16µM*	15µM*	-187%	1%	/
CC(C)CC(N)c1csc(NC(=O)c2cc(C(C)(C)C)nn2Cc2ccccc2)n1 (stereo not drawn)	?	12µM*	16µM*	11µM*	?	/
C#CCOCCOCCOCCNc1nc(N2CCN(C(=O)C(Cc3cc4ccccc4[nH]3)n3cc(C(N)Cc4ccc(O)cc4)nn3)CC2)nc(N2CCN(C(=O)C(Cc3cc4ccccc4[nH]3)n3cc(C(N)Cc4ccc(O)cc4)nn3)CC2)n1 (stereo not drawn)	-16%	?	?	1%	?	32µM*
CCOc1ccccc1C1NC(c2ccc3c(c2)OCO3)=CC(c2ccccc2O)N1 (stereo not drawn)	-23%	/	/	-33%	/	/
COCc1ccc(CN2CCOc3ccc(C4=Cc5ccccc5C4)cc3C2)o1	/	/	/	/	/	i
CCOC(=O)c1cnc2c(C)c(Cl)ccc2c1Nc1ccc(N2CCOCC2)cc1	8%	/	/	-46%	4%	i
COc1ccc(-c2nc3cc(C)ccc3cc2CN(C(=O)c2csc(C)n2)C2CC2)cc1OC	/	/	/	/	/	i
Cc1onc(-c2ccccc2Cl)c1C(=O)Nc1nnc(Cc2ccc(Cl)cc2)s1	?	-23%	-21%	-15%	-1%	i
CC(=O)c1ccc(S(=O)(=O)Nc2ccc(-c3cn4c(C)csc4n3)cc2)cc1	-8%	/	/	1%	35%	i
NC(Cc1ccc(Cl)cc1)c1csc(Nc2ccc(S(N)(=O)=O)cc2)n1 (stereo not drawn)	-3%	?	?	-23%	?	?
CCCOc1ccc(C(=O)C(CN2CCOCC2)c2ccccc2)cc1 (stereo not drawn)	16µM*	18µM*	16µM*	-92%	20µM*	?
Cn1nc(C(=O)OCc2ccc(Br)cc2F)c2ccccc2c1=O	-9%	0%	6%	-12%	-1%[11.3 µM]	i
CCn1cc(C(=O)N2CCN(c3cccc(C)c3C)CC2)c2cc(OC)c(OC)cc2c1=O	10µM*	/	/	-10%	?	?
Cc1cc(C)cc(NC(=O)C(=O)NCC(c2ccc3c(c2)OCO3)N2CCN(C)CC2)c1 (stereo not drawn)	-29%	/	/	-52%	-38%	?
CCOc1ccc2[nH]c(=O)c(CN(Cc3ccc(F)cc3)C(=O)c3ccco3)cc2c1	?	?	23µM*	0%	-25%	?
COc1cc2ccccc2cc1C(=O)N/N=C/c1cccs1	-16%	?	4.1µM*	3%	/	i
O=C(Cn1cccn1)N1CCOc2c(cc(-c3ncc(C(F)(F)F)cc3Cl)cc2OCC2CCCO2)C1 (stereo not drawn)	/	/	/	/	/	i
O=[N+]([O-])c1ccccc1/C=C/c1ccnc2ccccc12	-1%	/	/	-26%	/	/
COc1ccc(-c2c(C3C4C=CCCC4(C)C(=O)N3Cc3ccccc3)ccc3ccccc23)cc1OC (stereo not drawn)	-7%	/	/	-7%	/	/
COc1ccc(-c2oc(NC(=O)CSc3ncn[nH]3)c(C#N)c2-c2ccc(OC)cc2)cc1	?	?	?	-97%	-29%	i
Cc1ccc(C)c(S(=O)(=O)NCc2nc(N3CCCC3)c3cc(Cl)ccc3n2)c1	/	/	/	/	/	i
COc1ccc([C@H]2CC(=O)C=C(c3cc(Cl)ccc3OC)C2)cc1	?	?	?	4%	-18%	?
CC(=O)c1ccc(NC(=O)CCc2c(C)nn(-c3ccc4nnc(C)n4n3)c2C)cc1	26%	/	/	6%	/	/
